For 31 compounds, inhibition results are on record in ChEMBL document CHEMBL1961873, “Compounds: GSK PKIS; Assays: Nanosyn kinase panel” (2012).

Test [1] concerns the target RAF proto-oncogene serine/threonine-protein kinase (Homo sapiens) (UniProt P04049). To be noted: at 1 µM.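 Also: values are the mean percent inhibition of CRAF.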
In test [2] the target is T1, Interleukin-1 receptor-associated kinase 4 (Homo sapiens) (UniProt Q9NWZ3).
T1 sequence (whole entry): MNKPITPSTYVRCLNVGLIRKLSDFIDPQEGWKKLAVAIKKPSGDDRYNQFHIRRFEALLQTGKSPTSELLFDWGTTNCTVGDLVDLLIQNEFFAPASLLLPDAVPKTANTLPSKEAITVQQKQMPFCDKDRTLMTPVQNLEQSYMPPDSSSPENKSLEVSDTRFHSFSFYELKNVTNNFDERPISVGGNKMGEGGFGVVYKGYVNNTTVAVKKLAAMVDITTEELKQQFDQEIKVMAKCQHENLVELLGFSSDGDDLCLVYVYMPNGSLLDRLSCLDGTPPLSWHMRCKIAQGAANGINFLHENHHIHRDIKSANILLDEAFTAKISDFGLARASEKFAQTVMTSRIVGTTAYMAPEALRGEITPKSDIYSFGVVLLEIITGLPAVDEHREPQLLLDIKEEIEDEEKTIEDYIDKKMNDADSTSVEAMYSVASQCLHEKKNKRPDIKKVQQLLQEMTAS
The settings on record: at 0.1 µM.

The target of test [3] is T1, Interleukin-1 receptor-associated kinase 4 (Homo sapiens). The settings on record: at 1 µM.
For test [4], the target named is Leucine-rich repeat serine/threonine-protein kinase 2 (Homo sapiens) (UniProt Q5S007). To be noted: at 0.1 µM.
Leucine-rich repeat serine/threonine-protein kinase 2 (Homo sapiens), sequence (Q5S007 whole entry): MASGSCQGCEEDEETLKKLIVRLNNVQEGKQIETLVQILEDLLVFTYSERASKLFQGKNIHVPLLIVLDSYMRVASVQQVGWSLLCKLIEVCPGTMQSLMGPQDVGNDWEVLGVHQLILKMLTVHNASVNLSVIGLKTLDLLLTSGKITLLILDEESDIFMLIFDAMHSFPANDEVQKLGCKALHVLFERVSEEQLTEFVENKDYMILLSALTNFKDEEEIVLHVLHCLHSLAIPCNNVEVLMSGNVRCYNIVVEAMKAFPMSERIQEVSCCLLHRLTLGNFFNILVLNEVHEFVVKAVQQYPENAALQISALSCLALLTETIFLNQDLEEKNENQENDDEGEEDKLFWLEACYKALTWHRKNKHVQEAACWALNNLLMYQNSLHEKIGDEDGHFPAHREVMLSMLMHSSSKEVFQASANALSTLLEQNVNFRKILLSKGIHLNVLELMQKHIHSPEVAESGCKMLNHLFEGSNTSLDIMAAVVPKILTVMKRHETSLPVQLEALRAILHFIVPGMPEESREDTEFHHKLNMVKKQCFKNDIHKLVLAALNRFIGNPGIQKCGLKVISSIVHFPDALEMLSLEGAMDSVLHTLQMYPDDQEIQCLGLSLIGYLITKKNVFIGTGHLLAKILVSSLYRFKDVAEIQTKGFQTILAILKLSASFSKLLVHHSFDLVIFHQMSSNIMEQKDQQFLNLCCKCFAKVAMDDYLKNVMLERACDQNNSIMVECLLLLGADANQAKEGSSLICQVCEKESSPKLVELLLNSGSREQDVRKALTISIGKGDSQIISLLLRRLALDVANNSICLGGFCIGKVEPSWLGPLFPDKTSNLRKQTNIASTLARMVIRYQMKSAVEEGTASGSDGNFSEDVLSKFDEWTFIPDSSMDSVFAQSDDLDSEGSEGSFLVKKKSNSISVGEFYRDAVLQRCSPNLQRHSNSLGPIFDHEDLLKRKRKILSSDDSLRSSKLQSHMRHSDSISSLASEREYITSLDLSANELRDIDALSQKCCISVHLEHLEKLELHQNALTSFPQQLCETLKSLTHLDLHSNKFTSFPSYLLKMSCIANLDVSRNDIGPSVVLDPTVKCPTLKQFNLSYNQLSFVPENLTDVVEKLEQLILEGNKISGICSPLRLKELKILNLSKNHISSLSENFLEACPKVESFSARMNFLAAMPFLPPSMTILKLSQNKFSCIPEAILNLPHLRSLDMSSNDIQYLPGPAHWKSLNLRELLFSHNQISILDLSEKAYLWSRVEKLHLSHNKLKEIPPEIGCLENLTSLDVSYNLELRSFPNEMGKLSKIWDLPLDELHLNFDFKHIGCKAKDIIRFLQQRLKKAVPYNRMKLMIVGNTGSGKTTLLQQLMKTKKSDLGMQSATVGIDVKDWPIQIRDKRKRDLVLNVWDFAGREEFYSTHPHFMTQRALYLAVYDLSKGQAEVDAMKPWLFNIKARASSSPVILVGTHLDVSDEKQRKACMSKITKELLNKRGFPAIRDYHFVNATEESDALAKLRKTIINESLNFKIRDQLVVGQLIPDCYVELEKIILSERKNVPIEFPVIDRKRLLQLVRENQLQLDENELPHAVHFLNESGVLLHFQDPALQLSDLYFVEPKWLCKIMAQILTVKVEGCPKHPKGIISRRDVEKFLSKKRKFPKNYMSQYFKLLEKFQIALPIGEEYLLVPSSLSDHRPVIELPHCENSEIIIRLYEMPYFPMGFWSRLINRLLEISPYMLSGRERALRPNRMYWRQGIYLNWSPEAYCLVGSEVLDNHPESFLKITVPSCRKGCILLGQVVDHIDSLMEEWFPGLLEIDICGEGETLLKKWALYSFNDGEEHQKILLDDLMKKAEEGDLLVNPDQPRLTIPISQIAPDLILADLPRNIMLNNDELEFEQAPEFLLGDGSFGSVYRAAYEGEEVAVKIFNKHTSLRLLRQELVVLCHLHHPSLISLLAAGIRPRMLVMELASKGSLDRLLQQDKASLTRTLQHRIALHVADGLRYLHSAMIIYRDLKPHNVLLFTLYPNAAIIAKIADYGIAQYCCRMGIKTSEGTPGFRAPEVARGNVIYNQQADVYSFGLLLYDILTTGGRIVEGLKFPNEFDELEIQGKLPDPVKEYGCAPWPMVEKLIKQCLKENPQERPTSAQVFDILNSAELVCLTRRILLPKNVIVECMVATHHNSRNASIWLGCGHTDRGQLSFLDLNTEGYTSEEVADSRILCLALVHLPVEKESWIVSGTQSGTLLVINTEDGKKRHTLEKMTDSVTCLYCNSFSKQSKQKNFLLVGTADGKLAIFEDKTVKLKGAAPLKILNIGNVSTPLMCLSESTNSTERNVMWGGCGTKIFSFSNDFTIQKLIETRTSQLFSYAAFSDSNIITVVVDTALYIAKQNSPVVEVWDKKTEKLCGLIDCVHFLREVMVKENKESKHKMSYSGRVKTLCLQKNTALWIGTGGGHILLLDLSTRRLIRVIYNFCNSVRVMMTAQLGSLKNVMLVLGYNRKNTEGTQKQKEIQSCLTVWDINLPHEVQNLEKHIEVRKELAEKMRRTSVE
Test [5] shares this target. To be noted: at 1 µM.
The subject of test [6] is Leucine-rich repeat serine/threonine-protein kinase 2 (Homo sapiens), Q5S007 [G2019S]. The settings on record: at 0.1 µM.
Test [7] shares this test system. The settings on record: at 1 µM.

Each structure is given as a SMILES string. “And” between values parts separate entries of the source, which are not always exact repeats. Equal entries are not always repeated.

RAF proto-oncogene serine/threonine-protein kinase (Homo sapiens), sequence (P04049 whole entry): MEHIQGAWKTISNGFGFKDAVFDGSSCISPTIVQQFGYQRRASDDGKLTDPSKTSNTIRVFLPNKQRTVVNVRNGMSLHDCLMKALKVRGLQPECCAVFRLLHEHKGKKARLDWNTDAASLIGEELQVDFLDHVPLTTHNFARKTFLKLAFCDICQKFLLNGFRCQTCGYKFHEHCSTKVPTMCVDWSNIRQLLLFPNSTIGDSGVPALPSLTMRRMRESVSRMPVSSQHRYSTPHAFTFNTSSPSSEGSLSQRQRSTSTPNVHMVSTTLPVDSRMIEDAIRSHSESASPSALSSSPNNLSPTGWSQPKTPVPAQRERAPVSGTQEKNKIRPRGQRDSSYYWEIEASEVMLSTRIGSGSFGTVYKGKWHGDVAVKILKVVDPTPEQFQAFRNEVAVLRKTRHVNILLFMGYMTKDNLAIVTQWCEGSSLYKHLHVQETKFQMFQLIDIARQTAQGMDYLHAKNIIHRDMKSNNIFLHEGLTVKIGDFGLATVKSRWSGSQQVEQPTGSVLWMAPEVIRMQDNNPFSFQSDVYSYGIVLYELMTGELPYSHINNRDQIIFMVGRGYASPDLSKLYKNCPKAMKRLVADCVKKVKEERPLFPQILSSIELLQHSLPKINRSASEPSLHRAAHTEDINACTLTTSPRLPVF
Leucine-rich repeat serine/threonine-protein kinase 2 (Homo sapiens), Q5S007 [G2019S], sequence (Q5S007 whole entry G2019S): as the sequence (Q5S007 whole entry) above, with G2019S counted along it

For orientation: inhibition means the relative decrease from the control value, in per cent. Take `COc1ccc(Nc2ncc(-c3ccccc3)o2)cc1OC`: the inhibition in test [1] came out at 3.96%; in test [2] it was 2.27%; in test [3] it was 2.28%; in test [4], 1.05%; in test [5] it was 13.2%; in test [6], 3.5%. Besides, the inhibition in test [7] was determined as 22.9%.

Turning to `COc1cc2c(cc1Nc1nc(Nc3cccc(F)c3C(N)=O)c3cc[nH]c3n1)N(C(=O)CN1CCN(C(C)C)CC1)CC2`, the inhibition in test [1] was -4.19%; in test [2], -0.19%; in test [3], -0.43%; in test [4] it was 25.8%; in test [5] it was 76.8%; in test [6], 41.5%. Also, in test [7], the inhibition came out at 59.8%.

As to `Fc1cccc(COc2ccc(Nc3ncncc3C#Cc3ccccc3)cc2Cl)c1`, the inhibition in test [1] was 5.17%; in test [2], 0.71%; in test [3] it was 2.43%; in test [4], 3.65%; in test [5], 7.01%; in test [6], 4.05%. In addition, in test [7], the inhibition was 6.17%.

As to `Cc1ccc(-c2cc3c(NC(=O)C4CC4)ncnc3o2)cc1`, the inhibition in test [1] is -2.51%; in test [2], -1.3%; in test [3], 2.26%; in test [4], 9.7%; in test [5], 12.2%; in test [6], 9.7%. In test [7], the inhibition turned out to be 16.6%.

As for `CN(C)CCNC(=O)Nc1ccc(N(C)c2ccnc(Nc3ccc(CS(C)(=O)=O)cc3)n2)cc1`, the inhibition in test [1] was -0.82%; in test [2], -4.3%; in test [3], 2.15%; in test [4] it was 4.46%; in test [5], 11.5%; in test [6], 6.1%. Besides, the inhibition in test [7] is 23%.

For the compound `CCN1CCC(C(=O)Nc2n[nH]c3nnc(-c4cccc(F)c4F)cc23)CC1`, the inhibition in test [1] is -2.59%; in test [2] it was 0.27%; in test [3], 0.13%; in test [4], 1.99%; in test [5], 3.27%; in test [6], 2.15%. The inhibition in test [7] turned out to be 1.7%.

As to `COc1cccc(-n2ncc3c(N/N=C/c4ccc(C(=O)NCCN(C)C)cc4)ncnc32)c1`, the inhibition in test [1] was 1.13%; in test [2] it was -3.06%; in test [3], 1.87%; in test [4] it was 8.48%; in test [5], 17.2%; in test [6], 12.5%. Further, the inhibition in test [7] stood at 49.6%.

`O=C1Nc2ccccc2/C1=C1\CCc2cc(O)ccc21`: the inhibition in test [1] is -4.27%; in test [2] it was 0.67%; in test [3] it was 5.31%; in test [4] it was 17.6%; in test [5], 66.3%; in test [6] it was 22.1%. Besides, the inhibition in test [7] was found to be 63.6%.

For `CC1=C(C(=O)Nc2ccc3[nH]ncc3c2)C(c2ccc(F)cc2)N=C(c2ccc(C(F)(F)F)nc2)N1` (configuration not stated), the inhibition in test [1] was -4.26%; in test [2], -2.11%; in test [3] it was 0.95%; in test [4], 2.81%; in test [5], 7.24%; in test [6] it was 5.04%. Also, in test [7], the inhibition came to 26%.

As to `N#Cc1cccc(Nc2ncc(-c3ccccc3)o2)c1`, the inhibition is -0.15% in test [1]; 2.82% in test [2]; 0.78% in test [3]; 1.01% in test [4]; 2.11% in test [5]; 1.64% in test [6]. Further, the inhibition in test [7] came to 4.25%.

As to `Cc1cc(O)cc(C)c1/C=C/c1cncc(C(N)=O)c1`, the inhibition is 5.31% in test [1]; -1.86% in test [2]; 0.71% in test [3]; 1.8% in test [4]; 6.26% in test [5]; 3.18% in test [6]. Moreover, in test [7], the inhibition was 13.3%.

In the case of `COc1cc(Nc2ncc(-c3ccccc3)o2)cc(OC)c1`, the inhibition in test [1] was -1.38%; in test [2] it was 2.03%; in test [3], 2.83%; in test [4] it was 0.94%; in test [5] it was 6.82%; in test [6], 2.33%. Further, in test [7], the inhibition was 12.5%.

On to `COc1cc(N2CCN(C(C)C)CC2)ccc1Nc1nc(Nc2cccc(F)c2C(=O)O)c2cc[nH]c2n1`, for which the inhibition in test [1] is 0.19%; in test [2], 2.04%; in test [3] it was 2.25%; in test [4], 6.61%; in test [5], 16.3%; in test [6] it was 19%. Also, in test [7], the inhibition worked out at 59.3%.

For the compound `CNC(=O)c1ncccc1Nc1nc(Nc2cc3c(cc2OC)CCCN3C(=O)CN(C)C)nc2[nH]ccc12`, the inhibition in test [1] was -9.95%; in test [2] it was -0.32%; in test [3] it was 2.65%; in test [4], 29.7%; in test [5], 26.6%; in test [6], 65.3%. Besides, in test [7], the inhibition stood at 64.5%.

With `c1cnn2ncc(-c3ccnc(NCCCN4CCOCC4)n3)c2c1`, the inhibition was -5.16% in test [1]; 2.04% in test [2]; 1.39% in test [3]; 1.69% in test [4]; 1.57% in test [5]; 2.1% in test [6]. Besides, in test [7], the inhibition worked out at 5.03%.

For the compound `COc1c(C(N)=O)cc(-c2ccc(Cl)cc2)cc1-c1ccc(S(N)(=O)=O)cc1`, the inhibition in test [1] was 1.44%; in test [2], 1.96%; in test [3], 1.85%; in test [4] it was -0.34%; in test [5] it was 6.11%; in test [6] it was 3.53%. In test [7], the inhibition came out at 9.4%.

In the case of `CS(=O)(=O)Nc1ccc(-c2cc(-c3ccccc3)cc(C(N)=O)c2N)cc1`, the inhibition in test [1] is -4.37%; in test [2] it was 0.55%; in test [3], 1.37%; in test [4] it was 1.64%; in test [5], 4.15%; in test [6], 3.87%. In addition, the inhibition in test [7] is 5.66%.

On to `NS(=O)(=O)c1ccc(N/N=C2\C(=O)Nc3cccc(CCc4ccncc4)c32)cc1`, for which the inhibition was -2.61% in test [1]; -0.38% in test [2]; 0.01% in test [3]; 6.21% in test [4]; 9.58% in test [5]; 8.14% in test [6]. Further, the inhibition in test [7] was determined as 12.9%.

As for `Cn1c(-c2nonc2N)nc2cnccc21`, the inhibition in test [1] was 8.87%; in test [2], 3.47%; in test [3] it was 1.21%; in test [4], 2.89%; in test [5], 10.6%; in test [6], 4.16%. The inhibition in test [7] turned out to be 20.5%.

With `CC(C)c1ccc(-c2cc(-c3c[nH]nc3-c3ccccn3)ccn2)cc1`, the inhibition in test [1] was determined as 1.4%; in test [2], 1.27%; in test [3], 0.36%; in test [4] it was 2.9%; in test [5], 4.8%; in test [6] it was 1.2%. For the same compound, the inhibition in test [7] turned out to be 7.15%.

Consider `COC(=O)Nc1nc2cc(Oc3ccc(NC(=O)Nc4ccccc4)cc3)ccc2[nH]1`, for which the inhibition was determined as 17.3% in test [1]; 2.38% in test [2]; 0.86% in test [3]; 3.5% in test [4]; 6.86% in test [5]; 3.61% in test [6]. In test [7], the inhibition was 4.1%.

With `CS(=O)(=O)CCNCc1ccoc1-c1ccc2ncnc(Nc3ccc(OCc4ccccc4)cc3)c2c1`, the inhibition in test [1] was -1.65%; in test [2], 0.62%; in test [3] it was 1.15%; in test [4], 1.37%; in test [5] it was 3.82%; in test [6], 2.44%. In addition, the inhibition in test [7] came out at 2.57%.

`COc1ccc2ncn(-c3cc(O[C@H](C)c4ccccc4C(F)(F)F)c(C(N)=O)s3)c2c1`: the inhibition in test [1] was 0.1%; in test [2], 1.48%; in test [3], 0.87%; in test [4], 4.72%; in test [5], 15.9%; in test [6], 5.16%. The inhibition in test [7] was 31%.

On to `CCCNc1cccc(-n2ncc3c(N/N=C/c4ccncc4)ncnc32)c1`, for which the inhibition in test [1] is -3.81%; in test [2] it was 2.03%; in test [3], 0.71%; in test [4], 3.27%; in test [5], 12.2%; in test [6], 5.55%. Further, the inhibition in test [7] worked out at 37.8%.

In the case of `COC(=O)Nc1nc2ccc(Oc3ccc(NC(=O)Nc4cc(C(F)(F)F)ccc4F)cc3)cc2s1`, the inhibition in test [1] came out at 60.1%; in test [2], 1.94%; in test [3], 0.25%; in test [4] it was 17.4%; in test [5], 48.5%; in test [6], 9.18%. In test [7], the inhibition is 37.8%.

Regarding `COc1ccccc1-c1cc(/C=C2\C(=O)Nc3ncc(Br)cc32)cc(Br)c1O`, the inhibition was -9.49% in test [1]; 2.4% in test [2]; 1.85% in test [3]; 7.41% in test [4]; 17.6% in test [5]; 13.5% in test [6]. In addition, in test [7], the inhibition was 55.3%.

Take `OCCCNc1nccc(-c2c(-c3ccc(F)cc3)nn3cc(C(F)(F)F)ccc23)n1`: the inhibition in test [1] is -7.33%; in test [2] it was -1.58%; in test [3] it was 1.48%; in test [4] it was 5.02%; in test [5], 7.46%; in test [6], 2.62%. The inhibition in test [7] turned out to be 7.85%.

`Cc1cc(O)cc(C)c1/C=C/c1cncc(C(=O)OC(C)(C)C)c1`: the inhibition was -0.4% in test [1]; 3.06% in test [2]; 1.36% in test [3]; 6.27% in test [4]; 9.43% in test [5]; 6.75% in test [6]. Also, the inhibition in test [7] amounted to 10.9%.

Consider `O=C(O[C@H]1CN[C@H](C#Cc2cc3ncnc(Nc4ccc(OCc5cccc(F)c5)c(Cl)c4)c3s2)C1)N1CCOCC1`, for which the inhibition in test [1] amounted to 0.51%; in test [2], 1.13%; in test [3] it was 2.48%; in test [4] it was 2.8%; in test [5], 7.32%; in test [6] it was 4.61%. In test [7], the inhibition amounted to 8.39%.

Turning to `Nc1nonc1-c1nc2cnccc2n1C1CC1`, the inhibition is 5.43% and 2.92% in test [1]; -0.18% and 2.38% in test [2]; 2.91% and 1.65% in test [3]; 8.81% and 0.08% in test [4]; 15.4% and 10.4% in test [5]; 13.3% and 5.33% in test [6]. Moreover, the inhibition in test [7] was 44.6% and 35%.

As to `CN1CCC(C(=O)Nc2n[nH]c3nc(-c4ccc(O)cc4)c(Br)cc23)CC1`, the inhibition in test [1] was 2.83% and -8.49%; in test [2] it was 3.04% and 2.37%; in test [3], 2.24% and 1.33%; in test [4], -2.84% and -1.67%; in test [5], 2.03% and 7.36%; in test [6], -0.31% and 1.49%. Moreover, the inhibition in test [7] was 4.77% and 5.48%.
